Data as given in PubChem BioAssay AID686979 (National Center for Advancing Translational Sciences (NCATS), 2013).
Several values for one entry are separate records, joined by “and”; a condition that tells them apart may be missing. Equal values may be shown once. Screen size: about 420,000 compounds; about 50,000 (12%) were called active. Another 26% or so got no clear call; they are omitted. The call rests on the fitted dose curve; in most records, active means well fitted inhibition curve with a large enough effect; inconclusive means small, poorly fitted or top-dose-only effect; inactive means flat fitted curve, though single readings scatter. The entries come from a sample that favours actives as a whole.

Assay: qHTS for Inhibitors of human tyrosyl-DNA phosphodiesterase 1 (TDP1): qHTS in cells in presence of CPT; further: nearly all actives have a fitted effect of over 55% in size
Conditions: chicken DT40 Tdp1-/-;hTDP1 cells + 20 nM CPT, ATP luminescence, 48 h; series mostly up to 46.2 µM; activity change, negative = growth inhibition: at the top concentration
From the text: Human tyrosyl-DNA phosphodiesterase 1 (TDP1) is a novel repair gene, and we propose to use it as a new target for anticancer drug development. TDP1 is not an essential protein, but under treatment with topoisomerase I poison (camptothecin: CPT), TDP1 works as a critical factor for cell survival. To directly identify novel TDP1 inhibitors active in a cellular environment, we have knocked-out the Tdp1 gene in chicken DT40 cells (Tdp1-/-) and generated a complemented counterpart cells that contains a stable transfection of the human TDP1 gene (Tdp1-/-;hTDP1 cells). For the primary screen, Tdp1-/-;hTDP1 cells will be exposed to small molecules in the presence or absence of CPT, and their growth kinetics will be evaluated after 48 hours by measuring ATP activity. […] The hit compounds will then be evaluated in the presence or absence of CPT using Tdp1-/- cells. […] In tertiary assays, biochemical gel-based assays will be used to assess whether the hit compounds specifically target TDP1. To this end, we have screened this cell line against the MLSMR in two primary screens. In one screen we add CPT and in the other we screen in the absence of CPT; this AID represents the screen where CPT was present. NIH Chemical Genomics Center [NCGC] NIH Molecular Libraries Probe Centers Network [MLPCN] MLPCN Grant: MH095538 Assay Submitter (PI): Yves Pommier, NCI
DT40-hTDP1 cells with 20 nM Camptothecin (add 20 microL of 1 mM CPT stock in 1 L of cell culture medium) were dispensed at 400 cells/5microL/well in tissue culture treated 1536-well white wall/solid bottom assay plates (Greiner Bio-One North America, NC, U.S.A.) using a Multidrop Combi 8 channel dispenser (Thermo Fisher, Waltham, MA, USA). 23 nL compounds and controls were transferred using the pin tool (Kalypsys, San Diego, CA, USA) to the assay plates. The assay plates were then incubated at 37 masculineC for a minimum 48 hr. Three microL of Cell Titer Glo solution was added to the plates and incubated at RT in dark for 30 min. Luminescence was read using ViewLux (Perkin Elmer) with 1 sec exposure slow speed, high gain and 2x binning.
On the % scale 0 is the no-effect control and ±100 the full control effect; potency means the concentration at half of the fitted maximal effect.

Row | SMILES | activity change, negative = growth inhibition | Potency
1 | CCOC(=O)c1cc2c(=O)n3ccccc3nc2n(CCCOC)c1=NC(=O)C(C)Oc1ccccc1 (stereo not drawn) | -8.14% (inactive) | –
2 | CN(C)c1ccc(-c2nc(NCCN3CCOCC3)c3ccccc3n2)cc1 | – | 5.8 µM (active)
3 | COC(=O)N(C)C[C@@H]1OCc2cnnn2CCCC(=O)N([C@@H](C)CO)C[C@@H]1C | -3.67% (inactive) | –
4 | CCCCc1ccc(NC(=O)NCc2cccnc2)cc1 | -25% (inactive) | –
5 | Cc1csc(NC(=O)CSc2nc(=O)n(CCCN(C)C)c3c2CCC3)n1 | 4.71% (inactive) | –
6 | CCOC(=O)C1(CCOc2ccccc2)CCN(C(=O)c2cncs2)CC1 | -28.5% (inactive) | –
7 | COc1ccc(S(=O)(=O)Nc2ccc3oc(C)c(C(C)=O)c3c2)cc1 | – | 3.26 µM (active)
8 | Cc1ccccc1C1=N/C(=C/c2cccnc2)C(=O)O1 | -27.4% (inactive) | –
9 | COc1cc(/C=C/C(=O)O)cc(S(=O)(=O)Nc2ccccc2C(=O)NCCc2ccccc2)c1OC | 9.8% (inactive) | –
10 | Cc1coc(C)c1C(=O)CC1(O)C(=O)N(C)c2ccc(Cl)cc21 (stereo not drawn) | 3.38% (inactive) | –
11 | COCCCNC(=O)Cn1cc(/C=C(\C#N)C(=O)N2CCN(c3ccccc3)CC2)c2ccccc21 | 3.39% (inactive) | –
12 | COc1ccc(-c2noc(CSc3ccc(C)cc3)n2)cc1 | -20.1% (inactive) | –
13 | COc1ccc(CNC(=O)CN(Cc2ccccc2Cl)C(=O)c2csnn2)cc1 | 12.5% (inactive) | –
14 | CNc1cncc(-c2ccc(NS(C)(=O)=O)cc2)n1 | – | 2.91 µM (active)
15 | O=C(O)c1c(NC(=O)N2CCCC2)sc2c1CCCC2 | -4.88% (inactive) | –
16 | COc1ccccc1CNC(=O)C(=O)NCC(c1cccs1)S(=O)(=O)c1cccs1 (stereo not drawn) | -6.96% (inactive) | –
17 | O=C(NN1CCOCC1)c1cccc(F)c1 | 5.06% (inactive) | –
18 | CC1CCCCC1NC(=O)Cn1c(=O)cnc2ccccc21 (stereo not drawn) | 0.78% (inactive) | –
19 | C[C@]12CC[C@H](O)CC1=CCC1C2CC[C@@]2(C)C1CC[C@@H]2NC(=O)CCC(=O)O (stereo partly drawn) | 3.29% (inactive) | –
20 | CC(C)=N/N=C1/NC(=O)C(Cc2ccccc2)S1 (stereo not drawn) | 8.07% (inactive) | –
21 | COc1ccc(S(=O)(=O)NCCc2cc3ccc(C)c(C)c3[nH]c2=O)cc1 | – | 14.6 µM (active) and 18.4 µM (active)
22 | CCCCN(C)C(=O)c1ccc2c(c1)N(CC)C(=O)c1ccccc1S2(=O)=O | -26.8% (inactive) | –
23 | c1csc(-c2nnc(COc3ccc4c(c3)OCO4)o2)c1 | 11.7% (inactive) | –
24 | Oc1cccc(CCc2ccccn2)c1 | -10.9% (inactive) | –
25 | CCC(C)(C(=O)Nc1ccccc1C)N(C(=O)CNC(C)=O)c1ccc(C)cc1 (stereo not drawn) | 2.25% (inactive) | –
26 | O=C(NCCc1ccc(Cl)cc1)C1CCCN1C(=O)NCc1ccccc1 (stereo not drawn) | -19.2% (inactive) | –
27 | COc1cccc(N2CCN(S(=O)(=O)c3ccc4c(c3)CCCN4C(C)=O)CC2)c1 | -26.4% (inactive) | –

Row | SMILES | activity change, negative = growth inhibition | Potency
28 | COc1cccc(NC(=O)C(=O)NCC(c2ccc3c(c2)OCO3)N2CCN(C)CC2)c1 (stereo not drawn) | -23.2% (inactive) | –
29 | Cc1ccc(CSc2oc(-c3cccs3)nc2S(=O)(=O)c2ccc(C)cc2)cc1 | – | 13 µM (active)
30 | CN(CC(=O)Nc1ccccc1Cl)C(=O)COc1cccc2c1OC(C)(C)C2 | -16.5% (inactive) | –
31 | O=C(N/N=C\c1ccc(Br)cc1)c1ccc(Cn2cccn2)o1 | -10.9% (inactive) | –
32 | CCCNC(=O)C[C@@H]1CC[C@@H]2[C@H](COC[C@H](O)CN2C(=O)c2cc(Cl)cc(Cl)c2)O1 | 15.3% (inactive) | –
33 | O=c1oc(-c2ccco2)nc2sc3c(c12)CCCCC3 | -6.64% (inactive) | –
34 | COC(=O)CCc1sc(Nc2ccc(Br)cc2)nc1-c1ccc(OC)cc1 | – | 23.1 µM (active)
35 | CCOC(=O)CSc1nc2c(c(=O)n(C)c(=O)n2C)n1Cc1ccccc1F | -17% (inactive) | –
36 | COc1ccc(CNc2ncncc2-c2ccccc2C)c(OC)c1 | -1.91% (inactive) | –
37 | Cc1ccccc1CN1CCC(CNC(=O)c2c(C)oc3ncnc(N4CCCCC4)c23)CC1 | -37.6% (inactive) | –
38 | O=c1[nH]n2c(=O)c3c([nH]c2c1N=Nc1ccccc1)CCC3 | 13.8% (inactive) | –
39 | O=C(NCc1cccs1)c1ccc(CS(=O)Cc2ccccc2Cl)o1 (stereo not drawn) | -4.56% (inactive) | –
40 | Cc1ccc(S(=O)(=O)N(CC(=O)NCc2ccco2)c2ccccc2C)cc1 | -7.69% (inactive) | –
41 | COc1cccc(C(=O)n2ccc(-c3cccs3)n2)c1 | – | inactive
42 | CCc1nc2cc(C(=O)NCC3CCS(=O)(=O)C3)cc(NC(=O)c3ccccc3OC)c2n1C (stereo not drawn) | 6.63% [at 9.04 µM] (inactive) | –
43 | O=C(CN1CCOCC1)Nc1cccc([N+](=O)[O-])c1 | -7.67% (inactive) | –
44 | COc1ccc(-c2noc(COc3ccc(Cl)c(C)c3)n2)cc1 | -10.7% (inactive) | –
45 | Cc1ccccc1Nc1nnc(C)c(=O)[nH]1 | -4.01% (inactive) | –
46 | COc1ccc(-c2csc(Cc3nc(O)cs3)n2)cc1 | – | 18.4 µM (active)
47 | O=C(c1ccc(Cl)c(S(=O)(=O)N2CCCCC2)c1)N1CCCCCC1 | -26.3% (inactive) | –
48 | Cc1ccc(SCC(=O)c2sc(-c3ccccc3)nc2C)cc1 | -15.9% (inactive) | –
49 | O=C(NCCCc1ccccc1)C1CCC(CNc2c(N3CCCCC3)c(=O)c2=O)CC1 (stereo not drawn) | 4.19% (inactive) | –
50 | Cc1nc2ccccn2c(=O)c1NC(=O)c1ccc(Br)o1 | -3.61% (inactive) | –
51 | CC(C)CCOc1ccc(C(=O)C[N+]2(C)CCOCC2)cc1 | – | 20.6 µM (active)
52 | COc1cccc(-n2cc(C(=O)O)c3ccccc3c2=O)c1 | -10.9% (inactive) | –
53 | O=C(CCS(=O)(=O)c1ccccc1)N(Cc1cccnc1)c1nc2c(F)cccc2s1 | – | 3.66 µM (active)
